Assay [1] is described as follows: HepG2 cells viability qHTS for Zika virus inhibitors (AID 1347168). Further: on the % scale 0 is the no-effect control and ±100 the full control effect. Conditions: Zika counter-screen; series mostly up to 45.9 µM. In short, it runs like this:
(§1)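 Counter-screen for cytotoxicity of hits from NS2B-NS3 protease qHTS. Overnight-attached cells (2.5 x 10^5 cells/mL, DMEM/4% FBS) were dosed in titration, incubated 24 to 48 hours, then assayed by CellTiter Glo.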
(In general: In qHTS, concentration-response curves come from the screen itself.)

Assay [2] is described as follows: Tertiary RLuc qRT-PCR qHTS assay for Zika virus inhibitors (AID 1347169). Further: nearly all actives have a fitted effect of over 55% in size. Further: potency means the concentration at half of the fitted maximal effect. The following applies: infected Vero cells, reporter luminescence, 48-72 h; series mostly up to 45.9 µM. In a few lines: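 Orthogonal cell-based infection assay using recombinant ZIKV-RLuc (Cambodian) in Vero cells; compound added prior to virus at MOI 1-2. Incubation lasts 48-72 hrs at 37 degrees C before live-cell Renilla substrate is added and luminescence measured.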
For orientation: Quantitative PCR measures a nucleic acid by following its amplification.

A short description of assay [3]: Vero cells viability qHTS for Zika virus inhibitors (AID 1347167). Further: on the % scale 0 is the no-effect control and ±100 the full control effect. Conditions: cytotoxicity counter-screen (Zika); series mostly up to 45.9 µM. In short, it runs like this:
as §1

Assay [4] is described as follows: OV-KATE Cancer Cell Toxicity qHTS against the NCATS CANVASS Library (AID 1347345). Further: on the % scale 0 is the no-effect control and ±100 the full control effect. Conditions: OV-KATE cells viability, CellTiter-Glo luminescence, 72 h; series mostly up to 38.3 µM. In a few lines:
(§2)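 Following a 4 h pre-incubation of 1000 seeded cells, compounds were pinned in an 11-pnt dilution series and left for 72 h; viability then came from CellTiter-Glo.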

Assay [5] can be described thus: HPAF-II Cancer Cell Toxicity qHTS against the NCATS CANVASS Library (AID 1347346). Further: on the % scale 0 is the no-effect control and ±100 the full control effect; nearly all actives have a fitted effect of over 55% in size. The following applies: HPAF-II viability, CellTiter-Glo ATP luminescence, 72 h; series mostly up to 38.3 µM. In short, it runs like this: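 HPAF-II cells at 1000 cells/well were treated with an 11-point concentration series for 72 hours at 37 degrees C. Viability read by CellTiter-Glo luminescence.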

Assay [6] can be described thus: UWB1.289 Cancer Cell Toxicity qHTS against the NCATS CANVASS Library (AID 1347347). Further: on the % scale 0 is the no-effect control and ±100 the full control effect; nearly all actives have a fitted effect of over 60% in size. The following applies: UWB1.289 viability, CellTiter-Glo luminescence, 72 h; series mostly up to 38.3 µM. In a few lines: as §2
Assay [7] in a line: OV-SAHO Cancer Cell Toxicity qHTS against the NCATS CANVASS Library (AID 1347348). Further: on the % scale 0 is the no-effect control and ±100 the full control effect; nearly all actives have a fitted effect of over 55% in size. The following applies: OV-SAHO viability, CellTiter-Glo luminescence, 72 h; series mostly up to 38.3 µM. In a few lines:
as §2

The nature of assay [8]: Panc-1005 Cancer Cell Toxicity qHTS against the NCATS CANVASS Library (AID 1347349). Further: on the % scale 0 is the no-effect control and ±100 the full control effect; nearly all actives have a fitted effect of over 60% in size. The following applies: Panc-1005 viability, CellTiter-Glo luminescence, 72 h; series mostly up to 38.3 µM. In short, it runs like this: as §2
The nature of assay [9]: SW1088 Cancer Cell Toxicity qHTS against the NCATS CANVASS Library (AID 1347350). Further: nearly all actives have a fitted effect of over 75% in size. Conditions: SW1088 viability, CellTiter-Glo luminescence, 72 h; at 38.3 µM (top of the series). In a few lines:
as §2

Assay [10] in a line: U-118MG Cancer Cell Toxicity qHTS against the NCATS CANVASS Library (AID 1347351). Conditions: U-118MG viability, CellTiter-Glo luminescence, 72 h; series mostly up to 38.3 µM. In short, it runs like this:
as §2

Assay [11] in a line: COV-362 Cancer Cell Toxicity qHTS against the NCATS CANVASS Library (AID 1347352). Further: on the % scale 0 is the no-effect control and ±100 the full control effect. Conditions: COV-362 viability, CellTiter-Glo luminescence, 72 h; series mostly up to 38.3 µM. In a few lines:
(§3)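 Cells at 1000/well were given compound 4 h after plating in an 11-point series. Viability was read by CellTiter-Glo luminescence after 72 h at 37 degrees C.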

Assay [12] can be described thus: A2780 Cisplatin Sensitive Ovarian Cancer Cell Toxicity qHTS against the NCATS CANVASS Library (AID 1347353). Further: nearly all actives have a fitted effect of over 60% in size. Conditions: A2780 ovarian cancer viability, ATPLite luminescence, 72 h; series mostly up to 46.1 µM. In short, it runs like this: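 A2780 cells, 750/well, settled 4 h at 37 °C, then treated with an 11-point compound series for 72 h. Viability was read as ATPLite luminescence after 10 min at room temperature, with bortezomib as control.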

The nature of assay [13]: UWB1.289-WTBRCA1 Cancer Cell Toxicity qHTS against the NCATS CANVASS Library (AID 1347354). Conditions: UWB1.289-WTBRCA1 viability, CellTiter-Glo luminescence, 72 h; series mostly up to 38.3 µM. In a few lines:
as §3

A short description of assay [14]: HEK-293 Cancer Cell Toxicity qHTS against the NCATS CANVASS Library (AID 1347355). Further: on the % scale 0 is the no-effect control and ±100 the full control effect; nearly all actives have a fitted effect of over 65% in size. The following applies: HEK-293 viability, CellTiter-Glo luminescence, 72 h; series mostly up to 46.1 µM. In short, it runs like this:
as §3

Assay [15] in a line: HPAF-II 24hr Apoptosis Induction qHTS against the NCATS CANVASS Library (AID 1347356). Further: 0% is about no effect. Conditions: HPAF-II caspase-3/7 Caspase-Glo luminescence; series mostly up to 46.1 µM. In short, it runs like this:
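HPAF-II cells (500/well) exposed to compounds in 11-point series for 24 h at 37 degrees C; caspase-3/7 activity read by Caspase-Glo luminescence after 15 min at room temperature. Doxorubicin titration as control.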

The nature of assay [16]: HEK293 18hr Apoptosis Induction qHTS against the NCATS CANVASS Library (AID 1347357). Further: 0% is about no effect. Conditions: HEK293 caspase-3/7 Caspase-Glo luminescence; series mostly up to 46.1 µM. In a few lines:
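Luminescent caspase-3/7 signal is measured in HEK293 cells exposed for 18 hours to an 11-point concentration series; doxorubicin serves as the plate control.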

The nature of assay [17]: HPAF-II 12hr Apoptosis Induction qHTS against the NCATS CANVASS Library (AID 1347358). Further: 0% is about no effect. Conditions: HPAF-II caspase-3/7 Caspase-Glo luminescence; series mostly up to 46.1 µM. In a few lines:
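HPAF-II cells, 500/well in DMEM + 10% FBS, exposed 12 hours at 37 degrees C to compound (11-point). Caspase-Glo 3/7 added for 15 min at room temperature; luminescence reflects caspase-3/7 activity.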

Assay [18] can be described thus: HEK293 24hr Apoptosis Induction qHTS against the NCATS CANVASS Library (AID 1347359). Further: 0% is about no effect. The following applies: HEK293 caspase-3/7 activation, Caspase-Glo luminescence; series mostly up to 46.1 µM. In a few lines:
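HEK293 cells (500/well, DMEM + 10% FBS) were exposed to compounds in an 11-point series for 24 hours at 37 degrees C, then caspase-3/7 activity was read by Caspase-Glo DEVD luciferase luminescence after 15 min.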

Assay [19] in a line: HPAF-II 18hr Apoptosis Induction qHTS against the NCATS CANVASS Library (AID 1347360). Further: 0% is about no effect. Conditions: HPAF-II caspase-3/7 luminescence; series mostly up to 46.1 µM. In a few lines:
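Apoptosis was scored as caspase-3/7 activity in HPAF-II pancreatic cancer cells treated 18 hours with an 11-point concentration series.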

The nature of assay [20]: HEK293 12hr Apoptosis Induction qHTS against the NCATS CANVASS Library (AID 1347361). Further: 0% is about no effect. The following applies: HEK293 caspase-3/7 Caspase-Glo luminescence; series mostly up to 46.1 µM. In a few lines:
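Apoptosis in HEK293 was scored as caspase-3/7 luminescence following 12 h treatment with a compound concentration series in qHTS format.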

SMILES strings stand for the structures. Inconclusive results are not listed. Calls of active or inactive are those of the source. The call rests on the fitted dose curve; in most records, active means well fitted curve in the direction sought with a large enough effect; inconclusive means small, poorly fitted or top-dose-only effect, or another doubt; inactive means no such curve, though single readings can be large; an effect the other way counts as inactive or inconclusive.

As to `CC1(C)CCC(CN2CCN(c3ccc(C(=O)NS(=O)(=O)c4ccc(NCC5CCOCC5)c([N+](=O)[O-])c4)c(Oc4cnc5[nH]ccc5c4)c3)CC2)=C(c2ccc(Cl)cc2)C1`, in assay [1], the outcome was inactive. Also, the Potency in assay [2] was 5.72 µM (active).
For `NC(=O)c1cccc2[nH]c(-c3ccc([C@H]4CCCN4)cc3F)nc12`, the Potency entry in assay [3] and in [2] was “inactive” each time. In addition, the outcome in [1] was inactive.
Regarding `COC(=O)[C@@H]1[C@H]2C[C@H]3c4[nH]c5ccccc5c4CCN3C[C@@H]2CC[C@@H]1O`, the compound was called inactive in assay [4], in [5], in assay [6], in [7], in [8] and in assay [9]. Further, the compound was classed as inactive in [10], in assay [11], in [12], in assay [13], in assay [14] and in [15]. The compound was classed as inactive in assay [16], in [17], in [18], in assay [19] and in [20].
`COc1ccc2cc(-c3nc(-c4ccc(S(C)=O)cc4)[nH]c3-c3ccncc3)ccc2c1` (stereo not drawn): the Potency entry in [3] was “inactive”.
As to `O=c1cc(-c2ccccc2)oc2cc(O)c(O)c(O)c12`, the Potency result in assay [3] and in [2] was “inactive” each time. Moreover, the compound was called inactive in assay [1], in [4], in assay [5], in assay [7], in assay [8] and in [10]. The compound was called inactive in assay [11], in [12], in [13], in assay [14], in assay [15] and in [16]. The compound was classed as inactive in [17], in assay [18], in assay [19] and in assay [20].
As to `O=c1c(O)c(-c2ccc(O)cc2)oc2cc(O)cc(O)c12`, the activity change, negative = inhibition in assay [2] is 13.5% [at 0.997 µM] (inactive).
Turning to `O=C(O)C(O)Cc1ccc(O)c(O)c1` (stereo not drawn), the result in [4], in assay [5], in assay [6], in [7], in assay [9] and in assay [10] was inactive. Moreover, the result in assay [11], in assay [12], in assay [13], in assay [15], in assay [16] and in assay [17] was inactive. Also, the compound was classed as inactive in assay [18], in assay [19] and in assay [20].
Regarding `O=C(O)c1c(Cl)c(Cl)c(Cl)c(Cl)c1-c1c2cc(I)c(=O)c(I)c-2oc2c(I)c(O)c(I)cc12`, the Potency entry in assay [2] was “inactive”.

The values are drawn from PubChem BioAssay (NCATS).
